Screens deposited in PubChem by National Center for Advancing Translational Sciences (NCATS).
An excerpt weighted towards active compounds, which were near 3.3% of everything screened.
PI5P4Ka inh = PI5P4K alpha (human) kinase inhibition. actives 1.2% (n = 330,000). PI5P4Kalpha enzyme, ADP-Glo luminescence, 60 min; hits give low values. P48426. max response, %; active means max response of -50% or lower; inconclusive means between -30% and -50%; inactive means -30% or higher; further: value at the top dose of about 77 µM; on the % scale 0 is the no-effect control and ±100 the full control effect
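Enzyme plus substrate dispensed, test compounds pinned in, then ATP (5 microM final) added. After 60 min at RT, ADP-Glo reagent 1 for 45 min and reagent 2 for 30 min preceded luminescence imaging.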
USP2a inh = USP2a (human) protease inhibition. O75604. AID 463254. Potency, µM (titrated, usually from 38.3 µM), without a hit: top-dose activity change, negative = inhibition, hits mostly inhibitors. actives 0.01% (n = 330,000). USP2 core, Ub-CHOP2 coupled fluorogenic reporter, 485/531;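 further: potency means the concentration at half of the fitted maximal effect; plate controls were DMSO wells for no effect and full inhibition by NEM control for full effect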
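Cell-free coupled assay: 10nM USP2 core preincubated 30min RT with compound in Tris-HCl pH 8.0/CaCl2/CHAPS buffer, then 25nM Ub-CHOP2 and 25nM reporter substrate; fluorescence (Ex 485/Em 531) read after 60min RT, normalized to NEM inhibition, concentration-response curves fitted.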
USP1 inh = inhibitors of human USP1/UAF1 deubiquitinase | O94782 | recombinant USP1/UAF1, Ub-Rhodamine cleavage fluorescence | Potency, µM (highest dose often 57.1 µM), inactives show at the highest dose activity change, negative = inhibition, actives largely listed as inhibitors | actives 0.23% (n = 390,000) | AID 743255; further: potency means the concentration at half of the fitted maximal effect; on the % scale 0 is the no-effect control and ±100 the full control effect; nearly all actives have a fitted effect of over 60% in size
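High-throughput fluorogenic screen: 1nM USP1/UAF1 complex, Ub-Rho substrate 150nM final, 50mM HEPES pH 7.8 with 0.5mM EDTA, 0.1 mg/ml BSA, 1mM TCEP and 0.01% Tween-20.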
PLK1 PBD block = blocks phosphopeptide binding to human PLK1 polo-box domain; Plk1 PBD binding of FITC phosphopeptide, fluorescence polarization; actives 2.8% (n = 360,000); P53350; AID 720504; Potency, µM, for inactives: max response, negative = inhibition, actives largely listed as inhibitors; further: potency means the concentration at half of the fitted maximal effect; series mostly up to about 57 µM; on the % scale 0 is the no-effect control and ±100 the full control effect; nearly all actives have a fitted effect of over 65% in size
WRN helicase inh-1 = blocks human WRN helicase | Q14191 | WRN helicase unwinding, fluorescent forked duplex, kinetic | Potency, µM (series often up to 114 µM), without a hit: top-dose activity change, negative = inhibition, hits mostly inhibitors | actives 0.46% (n = 360,000) | AID 651768; further: potency means the concentration at half of the fitted maximal effect; on the % scale 0 is the no-effect control and ±100 the full control effect; nearly all actives have a fitted effect of over 55% in size
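WRN at 20 nM final preincubated with compound 15 min at room temperature; reaction started with 100 nM fluorophore/quencher forked duplex oligonucleotide and 2 mM ATP final. Unwinding followed kinetically by red fluorescence (ex 525, em 598 nm).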
WRN helicase inh-2 = confirmation of human WRN helicase inhibitors; Potency, µM (highest dose often 57.1 µM), for inactives: at the top dose activity, negative = inhibition, usual class: inhibitors; actives 63% (n = 610); shares compounds with WRN helicase inh-1; AID 720497; WRN helicase DNA unwinding, fluorescence kinetic; further: potency means the concentration at half of the fitted maximal effect; nearly all actives have a fitted effect of over 65% in size
TO displacement = DNA binding via thiazole orange displacement | shares compounds with WRN helicase inh-1 | thiazole orange DNA binding displacement, fluorescence | Potency, µM (titrated, usually from 57.1 µM), inactives show at the highest dose activity change, negative = inhibition, actives largely listed as inhibitors | actives 10% (n = 610);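 further: drop in dye fluorescence marks compound binding to DNA; potency means the concentration at half of the fitted maximal effect; on the % scale 0 is the no-effect control and ±100 the full control effect; nearly all actives have a fitted effect of over 60% in size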
BLM counter = counter-screen for WRN helicase inhibitors: human BLM helicase inhibition; actives 60% (n = 610); Recombinant BLM helicase DNA unwinding, red fluorescence; Potency, µM (titrated, usually from 57.1 µM), for inactives: at the highest dose activity change, negative = inhibition, usual class: inhibitors; shares compounds with WRN helicase inh-1; further: potency means the concentration at half of the fitted maximal effect; nearly all actives have a fitted effect of over 60% in size
* = called active by the depositor. Unless noted, the call rests on the fitted dose curve; in most records, active means well fitted curve in the direction sought with a large enough effect; inconclusive means small, poorly fitted or top-dose-only effect, or another doubt; inactive means no such curve, though single readings can be large; an effect the other way counts as inactive or inconclusive.

For Oc1ccc(-c2cn3c(n2)SCC3)cc1O the results were PI5P4Ka inh -13.4, USP2a inh -1.1%, USP1 inh -10.5%, PLK1 PBD block 23.8µM*, WRN helicase inh-1 4.74µM*, WRN helicase inh-2 inconclusive, TO displacement 29.8% and BLM counter 17.1µM*.
Screening CC(C)c1nn2c(=O)cc(COC(=O)c3cccc(NC(=O)CCc4ccccc4)c3)nc2s1 returned USP1 inh -10.3%.
Screening O=C1NN(c2ccc(Cl)c(Cl)c2)C(=O)/C1=C/c1ccc(-c2ccccc2C(=O)O)o1 returned PI5P4Ka inh -58.3*, USP2a inh 0.0%, USP1 inh inconclusive, PLK1 PBD block 18.9µM*, WRN helicase inh-1 31.6µM*, WRN helicase inh-2 19.2µM*, TO displacement -16.5% and BLM counter -23.1%.
COC(=O)c1ccc(N2NC(=O)/C(=C/c3ccc(-c4ccc(Cl)c(C(=O)O)c4)o3)C2=O)cc1 was read as PI5P4Ka inh inconclusive, USP2a inh 1.3%, USP1 inh -9.1%, PLK1 PBD block 16.8µM*, WRN helicase inh-1 35.5µM*, WRN helicase inh-2 17.1µM*, TO displacement inconclusive and BLM counter 21.5µM*.
`O=C(CSc1nc2ccccc2n1CCc1ccccc1)c1ccc(O)c(O)c1` gave PI5P4Ka inh -88.7*, USP2a inh inconclusive, USP1 inh 1.8%, PLK1 PBD block inconclusive, WRN helicase inh-1 7.94µM*, WRN helicase inh-2 6.81µM*, TO displacement 17.1µM* and BLM counter 1.52µM*.
Screening COc1ccc(Nc2nnc(-c3ccc(C)c(S(N)(=O)=O)c3)c3ccccc23)cc1 returned USP1 inh -24.8%.
For Cc1ccc(NC2c3ncccc3C(=O)N2c2ccccc2C)cc1C (stereo unspecified) the results were PI5P4Ka inh -0.6, USP2a inh -1.3%, USP1 inh -0.4%, PLK1 PBD block 6.7µM*, WRN helicase inh-1 44.7µM*, WRN helicase inh-2 2.2%, TO displacement -2.9% and BLM counter -15.8%.
`O=c1c(C(c2ccc(O)cc2)c2c(O)nc3n(c2=O)CCS3)c(O)nc2n1CCS2` gave PI5P4Ka inh -58.8*, USP2a inh 1.5%, USP1 inh -4.3%, PLK1 PBD block 5.97µM*, WRN helicase inh-1 15µM*, WRN helicase inh-2 inconclusive, TO displacement -7.7% and BLM counter inconclusive.
Screening CCOC(=O)C1CCCN(C(=O)CC(C)c2ccccc2)C1 (stereo unspecified) returned USP2a inh 2.8%, USP1 inh 5.6%, PLK1 PBD block -8.4% and WRN helicase inh-1 -4.5%.
Screening COc1ccc(N2CC(C(=O)Nc3ccccc3C(=O)NCc3ccco3)CC2=O)cc1 (stereo unspecified) returned PI5P4Ka inh 0.2, USP2a inh -1.6%, USP1 inh -3.0%, PLK1 PBD block -5.7% and WRN helicase inh-1 7.7%.
For O=c1c(C(c2ccc(O)cc2)c2c(O)nc3n(c2=O)CCCS3)c(O)nc2n1CCCS2 the results were PI5P4Ka inh inconclusive, USP2a inh -0.6%, USP1 inh -21.9%, PLK1 PBD block 11.9µM*, WRN helicase inh-1 inconclusive, WRN helicase inh-2 inconclusive, TO displacement -3.2% and BLM counter 19.2µM*.
`CCOc1ccccc1NC(=O)N1c2ccccc2Sc2ccccc21` gave USP1 inh -13.4%.
Screening COc1ccc(CNC(=O)CCc2c(C)c3cc4c(C)c(C)oc4cc3oc2=O)cc1OC returned USP1 inh -18.9%.
